GDH-TPI counter: counter-screen for M. tuberculosis FBA inhibitors: GDH-TPI coupled enzymes. GDH-TPI coupled enzyme counterscreen, NADH absorbance. inhibition, % at 4.8 µM. 1.2% of 360,000 active. AID 588335; in the data active = inhibition above about 30%
Mtb bLac sens: beta-lactam sensitization of Mtb H37Rv; 0.27% of 330,000 active; AID 434955; M. tuberculosis H37Rv growth with meropenem, percent inhibition; inhibition, % at 25 µM; call rule not given here;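 note: growth measured after seven days incubation then overnight dye step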
Rv3671c protease: inhibits the M. tuberculosis serine protease Rv3671c; inhibition, % at 5.96 µM; 0.048% of 320,000 active; in the data active = inhibition above about 38%;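 note: extracellular domain of Rv3671c used as enzyme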
Mtb UGM inh: blocks M. tuberculosis UGM enzyme; P9WIQ1; purified UGM, fluorescence polarization probe displacement; 0.06% of 320,000 active; inhibition, % at 10 µM; in the data active = inhibition above about 10%, passing the limit was not always enough; inconclusive = no clear call, values can overlap the other calls
RecA intein inh: Mtb RecA intein splicing inhibition; 0.75% of 290,000 active; cell-free RecA intein splicing, fluorescence; inhibition, % (test concentration not listed); P9WHJ3; in the data active = inhibition above about 30%; inconclusive = no clear call, values can overlap the other calls
Mtb FBA inh: inhibits M. tuberculosis FBA enzyme | AID 588726 | P9WQA3 | purified M. tuberculosis FBA, fluorescence read-out | inhibition, % at 1 µM | 2.3% of 360,000 active; in the data active = inhibition above about 27%
Target sequence (P9WQA3 whole entry, looked up): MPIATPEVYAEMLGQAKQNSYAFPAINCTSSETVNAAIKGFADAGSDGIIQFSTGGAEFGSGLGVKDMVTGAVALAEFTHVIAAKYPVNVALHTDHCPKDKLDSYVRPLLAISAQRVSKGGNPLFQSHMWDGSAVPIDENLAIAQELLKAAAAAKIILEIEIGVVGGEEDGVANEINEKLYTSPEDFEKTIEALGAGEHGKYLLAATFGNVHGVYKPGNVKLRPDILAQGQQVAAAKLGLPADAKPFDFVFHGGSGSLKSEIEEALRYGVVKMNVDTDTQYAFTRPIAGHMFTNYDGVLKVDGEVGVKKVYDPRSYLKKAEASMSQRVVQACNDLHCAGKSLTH
Large screens that a line does not name were inactive. An excerpt weighted towards active compounds, which were near 4% of everything screened.

O=S(=O)(c1cccc(-c2cn3cccnc3n2)c1)N1CCOCC1	Mtb FBA inh active (no result: RecA intein inh)
C/C(=N\Nc1nncc2ccccc12)c1ccc(C(C)(C)C)cc1	none
Cn1c(=O)c2c(nc(N/N=C/c3cccs3)n2C)n(C)c1=O	none
COc1cccc(OCC(=O)NC2CCS(=O)(=O)C2)c1 (centres undefined)	none (no result: Mtb bLac sens, Rv3671c protease, Mtb UGM inh, RecA intein inh)
CCc1ccc2oc(-c3ccc(OC)cc3)cc(=Nc3c(C)n(C)n(-c4ccccc4)c3=O)c2c1	Mtb FBA inh active
Fc1ccccc1CNC(=S)NC1CCCCC1	none (no result: Rv3671c protease)
COc1ccc2[nH]c3c(=O)n(/N=C/[C@H]4C(C)C=C(C)CC4C)c(=O)[nH]c3c2c1 (some centres undefined)	Mtb FBA inh 156
COc1ccc(COc2cc(-c3cccc(OC)c3)nc3ccc(NC(=O)c4ccc(N(C)C)cc4)cc23)cc1	GDH-TPI counter 38
COCCn1c(-c2ccc(NC(C)=O)cc2)nc2c1c(=O)[nH]c(=O)n2CC(C)C	Mtb FBA inh 126
O=C(Nc1nnc(-c2cccnc2)s1)c1cccs1	GDH-TPI counter 42
Cc1cn(C(=O)c2ccccc2)c(=S)n1-c1ccc(Cl)cc1	GDH-TPI counter 34
N#Cc1cnc(Nc2nc3ccccc3o2)nc1-c1ccccc1	GDH-TPI counter 33
CC(C)(C)c1csc(NC(=O)c2c(F)c(F)c(F)c(F)c2F)n1	RecA intein inh 31
CC(NC(=O)C1c2ccccc2Oc2ccccc21)C1CCCO1 (centres undefined)	none
COc1cc2cc(C(=O)N/N=C/c3ccccc3Cl)[nH]c2cc1OC	GDH-TPI counter 47
CCCCC(CC)CNC(=O)c1[nH]c(C)c(C(C)=O)c1C (centres undefined)	none
COc1cc2cc(C(=O)N/N=C/c3ccc(F)cc3)[nH]c2cc1OC	GDH-TPI counter 46
CN(C)CCC(=O)c1ccc(Cl)cc1	none
Cc1ccc(NC(=O)CC2=NC(=O)C(CC(=O)Nc3ccccc3F)S2)cc1 (centres undefined)	GDH-TPI counter 32
Cc1nc2nc(-c3ccccc3)[nH]n2c(=O)c1C	none (no result: Mtb bLac sens)
CC(C)CN(C(=O)Cn1c(Cl)nc2c1c(=O)n(C)c(=O)n2C)C1CCS(=O)(=O)C1 (centres undefined)	none
Cc1noc(/C=C/N(C)C)c1S(=O)(=O)N1CCCC(C(=O)Nc2ccccc2F)C1 (centres undefined)	GDH-TPI counter 47
Cc1ccc(-c2sc(-c3ccccc3)nc2CC(=O)Nc2ccccc2F)cc1	none
CCN1CCN(c2ncc(C(=O)Nc3ccccc3C(=O)OC)c3ccccc23)CC1	GDH-TPI counter 31
Cc1ccc(/C=N\NC(=O)CNC(=O)C23CC4CC(CC(C4)C2)C3)o1	none
Cn1c(NC(=O)c2ccc(F)cc2)c(-c2cccs2)c(=O)c2ccccc21	none
COc1ccc(-c2ccc(C#N)c(SCC(=O)NCCc3ccccc3)n2)cc1OC	Mtb FBA inh 152
CC1CCN(c2c(NCC3CCC(C(=O)N4CCCC(C)C4)CC3)c(=O)c2=O)CC1 (centres undefined)	none
O=C(COc1ccc2c(-c3ccccc3)cc(=O)oc2c1)NC(Cc1c[nH]c2ccccc12)C(=O)O (centres undefined)	none (no result: RecA intein inh)
O=C(COC(=O)c1ccc[nH]c1=O)NC1CC1	none (no result: RecA intein inh)
O=C(N/N=C/C=C\c1ccco1)c1cccnc1	GDH-TPI counter 33
CC1CCN(S(=O)(=O)c2ccc3c(c2)N(CC(=O)NCCCN2CCCC(C)C2)C(=O)CO3)CC1 (centres undefined)	none
CCCc1cc(C(=O)Cc2ccc(F)cc2)c(O)cc1O	GDH-TPI counter 32
COc1cc(/C=N/NC(=O)c2ccc(-c3ccccc3)cc2)cc(OC)c1OC	none
Cc1ccc(-c2cc(C(=O)O)c3ccccc3n2)s1	Mtb FBA inh active (no result: Rv3671c protease)
COc1ccc(C=NNC(=S)Nc2ccc(F)cc2)cc1OC	GDH-TPI counter 69.3 (no result: Mtb bLac sens, Rv3671c protease, Mtb UGM inh, RecA intein inh)
O=C(N/N=C/C=C/c1ccco1)c1cnccn1	none
COc1cc(N2CCCC2)c(OC)cc1/C=C(/C#N)c1ccc(Br)cc1	Mtb UGM inh 55
CC(C)(C)c1cc(NC(=O)c2cccc(S(=O)(=O)N3CCOCC3)c2)no1	none
O=C(CCN1CCCCC1)Nn1c(=S)[nH]c2ccccc2c1=O	none
Nc1nc(NCCN2CCOCC2)nc(NCc2ccccc2)c1[N+](=O)[O-]	GDH-TPI counter 48
CC(C)N1CC=C2C(C#N)=C(N)C(C#N)(C#N)C(c3ccccc3)C2C1 (centres undefined)	Mtb FBA inh active
COc1ccccc1CNCC(=O)Nc1ccccc1-n1cccc1	none
O=C(CNc1cccc(S(=O)(=O)N2CCCC2)c1)Nc1ccc(C(F)(F)F)cc1	none
COc1ccc(-c2nc(C#N)c(N3CCC(C(N)=O)CC3)o2)cc1	Mtb FBA inh active
CC1(C)OC1COc1c2ccoc2cc2oc(=O)ccc12 (centres undefined)	none
CCC(=O)N(C)CCc1cc2c(c(OC)c1/C=N/NC(=O)[C@H]1C[C@@H]1c1ccccc1)OCO2	none
CCCCn1nc2cc(C(=O)NCC34CC5CC(CC(C5)C3)C4)ccc2c1OCC	none (no result: Mtb bLac sens)
CCCCn1c(=O)[nH]c(=O)c2c1nc(-c1ccc(OCC)cc1)n2CC	none
COc1ccc(/C=N/NC(=O)c2nc(-c3ccccc3)n(-c3ccccc3)n2)cc1	GDH-TPI counter 33
Cc1nn(C)c(C)c1S(=O)(=O)N1CCC(CO)(CC2CCCCO2)CC1 (centres undefined)	none
COc1ccc(NC2CCCN(Cc3cccc4cnccc34)C2)cc1 (centres undefined)	none
COc1ccc(CCNc2nc(-c3cccnc3)nc3ccccc23)cc1OC	none
N#Cc1nc(-c2cccs2)oc1NCCCN1CCOCC1	Mtb FBA inh active
COc1cccc(/C=C2/SC(=O)N(CC(=O)N3CCc4ccccc4C3)C2=O)c1OCC(=O)O	GDH-TPI counter 32
O=C(Nc1cccnc1N1CCOCC1)c1cc2ccccc2oc1=O	none
COC(=O)c1sc(-c2ccc(Cl)cc2)cc1NC(=O)COCC(=O)O	GDH-TPI counter 35 (no result: Mtb bLac sens)
COCCNC(=O)/C(C#N)=C/c1c(N2CCN(C)CC2)nc2ccccn2c1=O	Mtb FBA inh 192
COc1ccccc1-c1nnc(SCC(=O)Nc2oc(C)c3c(C)n[nH]c(=O)c23)n1C	none
CCN(CC)C(=O)CSc1nc2c(sc(=S)n2-c2ccccc2)c(=O)n1-c1ccc(OC)cc1OC	Mtb FBA inh active
Cc1cccc(C(=O)N2CCC(n3nnc4cc(F)ccc43)CC2)c1	none (no result: RecA intein inh)
O=C(O)COc1ccccc1/C=C1\SC(=S)N(NC(=O)c2ccccc2O)C1=O	GDH-TPI counter 33
COc1ccc(-c2nnc3ccc(SCC(=O)N4CCCC4)nn23)cc1	none
CCCC(=O)Nc1nc2ccc(OC)cc2s1	none
